The values below come from ChEMBL document CHEMBL1201862, “PubChem BioAssay data set” (2004).

About 12,000 (3.5%) of roughly 340,000 compounds were called active. Roughly 18% stayed inconclusive and do not appear here. The rule behind the calls is not given here. Only a selection was taken, and actives are over-represented in it overall.

This experiment in a line: qHTS Assay for Inhibitors of Hepatitis C Virus (HCV). Particulars: read-out: Potency. The experiment is classed as functional. In general terms: Quantitative high-throughput screening tests each substance at several concentrations.
As to `C#CC(=O)N(c1cc(OC)ccc1OC)C(C(=O)NC1CCCC1)c1cccs1` (stereo unspecified), the AC50 is 112 µM (active). On to `O=C(O)c1cc(O)c2c(c1)[C@@H]([C@H]1c3cc(C(=O)O)cc(O)c3C(=O)c3c(O[C@@H]4O[C@H](CO)[C@@H](O)[C@H](O)[C@H]4O)cccc31)c1cccc(OC3O[C@H](CO)[C@@H](O)[C@H](O)[C@H]3O)c1C2=O` (stereo partly specified), for which the AC50 is 79.4 µM (active). To `Cl.N[C@@H](CCC(=O)O)C(=O)O` [GLUTAMIC ACID HYDROCHLORIDE] belongs 1.12 µM (active).

On to `[N-]=[N+]=NC[C@H](Cc1ccccc1)N1CC[C@@H](OCc2ccccc2)CCC1=O`, for which the AC50 was 100 µM (active). For the compound `COc1ccc([C@@]23Oc4cc(OC)cc(OC)c4[C@]2(O)[C@H](O)[C@H](C(=O)N(C)C)[C@H]3c2ccccc2)cc1` [ROCAGLAMIDE], the AC50 was 100 µM (active). Consider `CO[C@H]1/C=C\O[C@@]2(C)Oc3c(C)c(O)c4c(O)c(c5c(c4c3C2=O)=NC2(CCN(CC(C)C)CC2)N=5)NC(=O)/C(C)=C\C=C/[C@H](C)[C@H](O)[C@@H](C)[C@@H](O)[C@@H](C)[C@H](OC(C)=O)[C@@H]1C`, for which the AC50 is 158 µM (active).
